Experimental data published in PubChem BioAssay AID2551 (National Center for Advancing Translational Sciences (NCATS), 2010).
About 17,000 (5.5%) of roughly 310,000 compounds were called active. Inconclusive results (about 11%) are left out. Calls follow the shape of the dose curve; as a rule, active = well fitted inhibition curve with a large enough effect; inconclusive = small, poorly fitted or top-dose-only effect, or effect the other way; inactive = no such curve, though single readings can be large or run the other way. Only a selection was taken, and actives are over-represented in it overall.

biological target: Nuclear receptor ROR-gamma (Mus musculus) (UniProt P51450); assay: qHTS for inhibitors of ROR gamma transcriptional activity; settings: Drosophila S2 Gal4-RORgamma UAS-luciferase reporter, 20 h; series mostly up to 53.6 µM; also: nearly all actives have a fitted effect of over 60% in size
Sequence (P51450 whole entry, looked up, the tested form may be a part): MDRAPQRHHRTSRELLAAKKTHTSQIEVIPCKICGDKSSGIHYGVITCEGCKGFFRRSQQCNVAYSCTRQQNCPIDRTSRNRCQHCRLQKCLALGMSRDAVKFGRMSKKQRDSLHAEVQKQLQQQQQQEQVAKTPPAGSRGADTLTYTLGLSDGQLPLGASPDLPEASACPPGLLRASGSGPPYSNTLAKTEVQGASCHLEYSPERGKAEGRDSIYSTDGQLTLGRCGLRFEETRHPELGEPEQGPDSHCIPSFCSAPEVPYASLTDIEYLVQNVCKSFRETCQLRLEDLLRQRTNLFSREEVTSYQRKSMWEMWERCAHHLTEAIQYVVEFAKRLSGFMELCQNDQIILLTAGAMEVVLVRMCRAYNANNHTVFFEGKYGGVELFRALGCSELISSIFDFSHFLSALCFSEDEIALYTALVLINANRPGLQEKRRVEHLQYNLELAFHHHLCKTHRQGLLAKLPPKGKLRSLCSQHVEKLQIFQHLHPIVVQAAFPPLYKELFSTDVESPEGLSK
Text: NIH Molecular Libraries Probe Production Network [MLPCN] NIH Chemical Genomics Center [NCGC] MLPCN Grant: R03 DA026211-01 Assay Provider: Dan Littman, New York University Assay Overview: The retinoic acid-related orphan receptor (ROR) gamma is a transcription factor that has a central role in the differentiation of Th17 cells, a subset of T helper cells that secrete the inflammatory cytokines IL-17, IL-17F, and IL-22. Th17 cells have been implicated in graft versus host disease, autoimmune disease and asthma. ROR gamma is induced in naive T helper cells in the presence of TGF-beta combined with IL-6, IL-21, or IL-23, and thereafter directs the expression of the Th17 lineage cytokines. To study the mechanism of action of ROR gamma, an insect cell-based assay was screened. This Drosophila Schneider cell line was stably transfected with two vectors: a gene expressing a fusion of the Gal4 DNA binding domain and ROR gamma transactivation domain under the control of the metallothionine promoter and a Photinus luciferase reporter regulated by the Gal4 binding site enhancer, UAS. […] Small molecule inhibitors of ROR gamma activity are detected by a decrease in luciferase reporter activity.
Assay Protocol Summary: For screening, 600 cells in 4 uL/well were dispensed into white solid 1536-well plates (Grenier) using a solenoid-based dispenser. Following transfer of 23 nL compound or DMSO vehicle by a pin tool, the plates were incubated 1 hr at ambient temperature, and 1 uL/well copper sulfate (700 uM final concentration) was added. The plates were centrifuged 15 s at 1000 RPM and incubated 20 hr at ambient temperature. After addition of 1.5 uL Photinus luciferase detection reagent, the plates were incubated 10 min at ambient temperature and then read by an ViewLux (Perkin Elmer) to detect luminescence. Keywords: NIH Roadmap, MLPCN, MLI, MLSMR, qHTS, NCGC, qHTS, nuclear hormone receptor, retinoic acid-related orphan receptor, ROR gamma
Potency is read from the fitted curve at half-maximal effect.

Potency, inactive:
COc1ccc2nc(NC(=O)NC3CCCCC3)sc2c1
O=C(c1ccc(Cl)c(S(=O)(=O)N2CCCCC2)c1)N1CCCCCC1
COc1ccccc1NC(=O)CCN1CCN(c2ccc(Cl)cc2)CC1
CC1=C(C(=O)OC2CCCCC2)C(c2ccccc2F)NC(=O)N1 (stereo not drawn)
Cc1ccc(NC(=O)COc2ccc(/C=N\NC(=O)c3cccnc3)cc2)cc1C
COc1ccccc1N(CC(=O)NC1CCCC1)C(=O)C1(C)CC(=O)N=C2C=CC(C)=CN21 (stereo not drawn)
O=C(Nc1ccccc1C(=O)Nc1ccncc1)c1ccc([N+](=O)[O-])cc1
Cc1ccc(CS(=O)(=O)CCC(=O)NCc2ccc(F)cc2)cc1
CN(CCO)S(=O)(=O)c1ccc2c(c1)C(=O)c1cc(S(=O)(=O)N(C)CCO)ccc1-2
COc1cccc(CNC(=O)CCN2C(=S)NC(C)(C)CC2C)c1 (stereo not drawn)
Cc1cc(-c2csc(N)n2)c(C)n1Cc1ccccc1
O=C(NCc1ccccc1)C(c1ccco1)N(C(=O)c1csnn1)c1ccccc1F (stereo not drawn)
CC1CCN(CCCn2c(SCC(=O)NC3CCCC3)nc3ccccc3c2=O)CC1
CC(C)NC(=O)CCCn1c(=S)[nH]c2cc3c(cc2c1=O)OCO3
O=C(NCCc1ccccn1)c1nc(Cn2cc([N+](=O)[O-])cn2)no1
O=C(CN1C(=O)C2C3C=CC(C3)C2C1=O)Nc1nc(-c2ccccn2)cs1 (stereo not drawn)
O=C(N/N=C/c1ccco1)c1ccc(NC(=O)C2CC2)cc1
Cc1cccc(-c2cc(=O)c3cc(C)ccc3o2)c1
COC(=O)CN1C(=O)[C@H]2[C@@H](/C=C/c3ccccc3)N3C(=O)CN(CC4CC4)C(=O)[C@@]3(Cc3ccccc3)[C@H]2C1=O
COc1cccc(NC(=O)CN2CCN(CC(=O)Nc3ccccc3Cl)CC2)c1
Cc1nc2ccccc2cc1OCc1ccc(F)cc1
O=C(NCCc1c[nH]c2ccccc12)C(=O)NCC1CCCO1 (stereo not drawn)
Cc1c(Cl)cccc1NC(=O)CCC(=O)N/N=C/c1ccco1
O=S(=O)(Cc1nnnn1-c1ccc(Br)cc1)c1ccc(F)cc1
O=C(NNC(=O)C(O)c1ccccc1)NC1CCCCC1 (stereo not drawn)
Cc1cc(-c2ccc(/C=N/n3cnnc3)o2)c([N+](=O)[O-])cc1C
O=C(c1ccccc1F)N(Cc1ccccc1)Cc1ccccc1
COC(=O)c1ccc(CN2CCC(CO)(Cc3ccc(OC)cc3)CC2)cc1
Cc1ccc(C(=O)NCCNC(=O)c2ccccc2)cc1
COc1ccc(CNC(=O)CCN2C(=O)c3ccccc3C2=O)cc1
O=C(NC1CCCCC1)c1cc([N+](=O)[O-])ccc1N1CCOCC1
O=C(CSc1n[nH]c(-c2cccnc2)n1)Nc1ccnc2ccccc12
CC1CCN(C(=S)c2cccc(O)c2)CC1
O=C(NCc1ccc(Cl)cc1)NCc1ccc(Cl)cc1
CSc1nc2sc3c(c2c(=O)[nH]1)CCc1ccccc1-3
CSc1ncccc1C(=O)NCc1ccccc1Cl
CCN(CC)C(=O)N(CC)Cc1ccccc1
CN(C)CCCNC(=S)NCc1ccc(Cl)cc1
COc1ccc(CN2CC(C(=O)NCCc3ccc(Cl)cc3)CC2=O)cc1 (stereo not drawn)
COc1ccc(-c2nnc(SCC(=O)c3cccs3)o2)c(OC)c1
CC(C(=O)NCCc1ccc(S(N)(=O)=O)cc1)N1C(=O)CC(C)(C)Sc2ccccc21 (stereo not drawn)
CC1CCC(NC(=O)CN(C)S(=O)(=O)c2ccc3c(c2)c(=O)n(C)c(=O)n3C)CC1 (stereo not drawn)
Cc1cc(N2C(=O)C(O)=C(C(=O)c3ccc(C)o3)C2c2ccc(OCc3ccccc3)cc2)no1 (stereo not drawn)

Potency, active:
FC(F)(F)c1nc2ccccc2nc1N/N=C/c1ccc(Cl)cc1 5.62 µM
Cc1ccc(Nc2nc(-c3ccc(O)cc3O)cs2)nc1 8.91 µM
O=C(NC(=S)Nc1ccc(Cl)cc1Cl)C1CC1 5.01 µM
CC(NC(=S)Nc1ccc(OC(F)F)cc1)c1ccc(F)cc1 (stereo not drawn) 3.16 µM
O=[N+]([O-])c1c(NCCO)cc(Sc2nc3ccccc3s2)c2nonc12 2.82 µM
CC(=O)N/N=C(\C)c1ccc(Br)cc1Br 10 µM
O=C(O)c1ccc(N/N=C/c2ccc3ncccc3c2)cc1 0.398 µM
O=C(Nc1cccc(-c2nc3ccccc3[nH]2)c1)c1ccc(C(=O)Nc2cccc(-c3nc4ccccc4[nH]3)c2)cc1 2 µM
CCNC(=S)Nc1ccc(OC(F)(F)F)cc1 8.91 µM
O=C(CC(O)(C(F)(F)F)C(F)(F)F)Nc1ccc(Cl)c(Cl)c1 5.01 µM
